Screening results (PubChem BioAssay)
HIV RNase H inh: inhibitors of HIV-1 reverse transcriptase RNase H | RT-RNase H RNA/DNA duplex cleavage, fluorescence | AID 565 | 65,000 compounds, 1.9% hits | P04585 | inhibition, % at 10 µM; in the data active = inhibition above about 50%
Numbers stand for hits; . = inactive. This excerpt belongs to a sample that is enriched for hits.

SMILES	HIV RNase H inh
Cn1c(=O)c(C(=O)CSc2nncs2)c(N)n(Cc2ccccc2)c1=O	.
COc1ccc(OCc2nn3c(-c4ccco4)nnc3s2)cc1	.
COC(=O)c1sc(=S)n(-c2cc(F)ccc2F)c1N	72
Cc1onc(-c2ccccc2Cl)c1C(=O)NCc1ccc(S(N)(=O)=O)cc1	.
Cc1ccc(C)c(N2CCN(C(=O)c3ccc(Cn4c(=O)[nH]c5ccccc5c4=O)cc3)CC2)c1	.
CCCCCn1c(CN2CCN(c3cc(Cl)ccc3C)CC2)nc2c1c(=O)[nH]c(=O)n2C	.
Clc1cccc(-c2nnc3sc(-c4ccc5c(c4)OCO5)nn23)c1	75
COC(=O)c1ccc(Nc2ncnc3c2cnn3-c2cccc(C)c2)cc1	60
Cc1ccccc1-n1c(SC/C(O)=C(\C#N)c2nc3ccccc3[nH]2)nnc1-c1ccncc1	.
COc1cc(S(=O)(=O)NCCc2ccc3c(c2)OCO3)ccc1-n1cnnn1	.
Cc1ccc(-c2nc3s/c(=C\c4ccco4)c(=O)n3n2)cc1	.
COc1ccc(Cc2nnc(NC(=O)Cc3cccs3)s2)cc1OC	80
S=C(c1ccc2c(c1)OCO2)N1CCCC1	.
CCC(C)NC(=O)c1ccccc1NS(=O)(=O)c1ccc(OC)c(OC)c1 (configuration not stated)	.
Cc1ccc(-c2nc3cccnc3o2)cc1NC(=O)COc1ccc(Cl)cc1C	53
Cc1nc(N)nc(C)c1Cc1ccccc1	.
CCCCCC(=O)N(O)C1CC(=O)N(c2ccccc2)C1=O (configuration not stated)	.
O=C(Cc1ccccc1)N[C@H](c1ccccc1)P(=O)(O)CO	.
Cc1cccc(C)c1OCC(=O)Nn1c(C)nc2ccccc2c1=O	.
Cc1n[nH]c(C)c1S(=O)(=O)N(CC(=O)N1CCc2ccccc21)c1ccc(C(C)C)cc1	51
CC(=O)Nc1c(Cl)n(C(C)=O)c2ccccc12	.
CCOC(=O)C1CCCN(C(=O)c2ccco2)C1 (configuration not stated)	.
Cc1cc(C)nc(SCC(=O)Nc2cc(C)on2)n1	.
Cc1csc(NC(=O)c2sc3nc(-c4cccs4)ccc3c2N)n1	.
O=C(O)c1ccc2c(c1)N(Cc1ccccc1F)C(=O)c1ccccc1S2=O (configuration not stated)	.
SMILES	HIV RNase H inh
O=C(COc1ccccc1)NCCc1cn2ccsc2n1	.
Cc1ccccc1-c1c(C)oc2cc(O)ccc2c1=O	.
COC(=O)C1=C(C)N(C)C(C)=C(C(=O)OC)C1c1ccccn1	.
O=C(CCCc1cccs1)N1CCN(S(=O)(=O)c2ccccc2Br)CC1	.
O=C(Nc1sc2c(c1C(=O)NC1CCCCC1)CCC2)c1ccco1	.
Cc1sc2c(c1C)CN(Cc1ccco1)CN2C(=O)c1ccccc1	.
Cc1ccc(NC2=NCC(=O)N2Cc2ccc3c(c2)OCO3)cc1	.
Cc1onc(-c2c(F)cccc2Cl)c1C(=O)NCCc1ccc(S(N)(=O)=O)cc1	54
COc1ccc2cc(CN(CC3COCCO3)S(=O)(=O)c3ccc(Cl)cc3)c(=O)[nH]c2c1 (configuration not stated)	.
C=CCc1ccc(OCCCCCN2CCOCC2)c(OC)c1	.
COCCSc1ccccc1C(=O)NCCCn1ccnc1	.
CCOCCn1c(SCc2ccccc2)nc2c1c(=O)[nH]c(=O)n2C	.
N#Cc1c(N)nc2c(c1-c1ccccc1)CCCC2	.
O=C(CSc1nnc(COc2ccccc2)o1)N1CCN(c2ccccc2)CC1	.
Cc1cccc(-c2c3c(=O)n(C)c(=O)n(C)c3c3cccnn23)c1	.
CCCCC(=O)NCCc1cc2c(OC)ccc(OC)c2[nH]c1=O	.
COc1ccc(N2CCN(Cc3cc(=O)oc4ccc(Cl)cc34)CC2)cc1	.
CCOC(=O)c1cccc(NC(=O)CSc2nc3ccccc3c(=O)n2CCOC)c1	.
CCN1CCc2c(sc(N)c2C#N)C1	.
CCOC(=O)c1cc(-c2ccccc2)sc1N	65
CC(Sc1cccc(C(F)(F)F)c1)C(=O)NC(N)=O (configuration not stated)	.
CCN(CCCNS(=O)(=O)c1ccc2c(c1)CCN2C(C)=O)c1cccc(C)c1	.
CCOC(=O)c1cc2cc(F)ccc2nc1C	.
CCOC(=O)CSc1nc2c(c(=O)[nH]c(=O)n2C)n1CCCc1ccccc1	.
COc1ccc(OC)c(-n2cnnn2)c1	.
SMILES	HIV RNase H inh
COc1ccc(N2CCN(Cc3cc(=O)oc4c3ccc3ccccc34)CC2)cc1	54
COc1ccc(S(=O)(=O)c2c(N)n(Cc3ccco3)c3nc4ccccc4nc23)cc1	.
Cc1ccc2c(c1)c(-c1ccccc1)nc1nncn12	.
Cc1cc(C)n(-c2c(F)c(F)c(CN3CCOCC3)c(F)c2F)n1	.
CCOCCn1c(SCC(=O)OCc2ccccc2)nc2c1c(=O)[nH]c(=O)n2C	86.3
COc1ccc(C2C(C(=O)O)c3ccccc3C(=O)N2C)cc1Br (configuration not stated)	.
CC(=O)Oc1ccc(C(c2ccc(OC(C)=O)cc2)c2ccccn2)cc1	.
CCCCOC(=O)CCc1c(C)[nH]c(=O)c(C#N)c1C	.
COc1ccc(-c2nnc(SCC(=O)c3cc(C)n(Cc4cccs4)c3C)o2)cc1	57.6
CC(C)(C)Nc1nc(NC(C)(C)C)nc(-n2ccnc2)n1	.
c1coc(-c2nnc3sc(Cc4cccs4)nn23)c1	50
CCS(=O)(=O)N1CCN(c2nc(-c3ccccc3)cs2)CC1	55.7
CC(=O)N1CCN(CCN=CC2=C(O)CC(c3cccs3)CC2=O)CC1 (configuration not stated)	.
Cc1ccc(NCc2nnc(SCC(=O)NCCc3ccccc3)n2C)cc1	.
COC(=O)C1Sc2[nH]c(=O)sc2C(c2ccc(Cl)cc2)C1C(=O)OC (configuration not stated)	.
c1cc(C(c2nnnn2C2CCCC2)N2CCOCC2)ccn1 (configuration not stated)	.
COc1ccc(-n2nc3cc(C)c(NC(=O)c4cccnc4)cc3n2)cc1	.
CCOC(=O)c1sc(NC(=O)c2c(C)noc2C)c(C(=O)OCC)c1C	.
CCC(=O)N1CCN(c2nc(-c3ccccc3)c3c(c2C#N)CCCC3)CC1	.
Cc1c(NC(=O)c2ccc3c(c2)OCO3)cccc1-c1nc2ccccc2o1	.
COC(=O)C1=C2SC(C)C(=O)N2C(N)=C(C#N)C1c1ccc(OC)c(OC)c1 (configuration not stated)	.
Cc1ccc(/C=c2\sc3nc(-c4ccccc4Br)nn3c2=O)o1	50.7
Cc1ccccc1NC(=O)c1c(O)c2cccc3c2n(c1=O)CCC3	.
Cn1c(=O)[nH]c(=O)c2c1nc(SCC(O)CO)n2Cc1ccccc1Cl (configuration not stated)	.
COC(=O)c1sc(NC(=O)c2ccco2)nc1C	.
SMILES	HIV RNase H inh
CCCn1c(=O)c(C(=O)Nc2ccncc2)c(O)c2ccccc21	.
Cc1cc(C)cc(-n2cc3c(=O)n(C)c(=O)n(C)c3c2)c1	.
O=C(Nc1nc(-c2ccccc2)cs1)c1ccc(Br)o1	66.2
CCCn1c(CNc2ccc(Br)cc2)nc2ccccc21	.
CC(C)NC(=O)CCNC(=O)c1ccc(F)cc1	.
COc1ccc(Cn2c(CCCO)nc3ccccc32)cc1OC	.
CCCCCn1c(=O)c(C(=O)Nc2ccncc2)c(O)c2ccccc21	83
O=C(O)CCc1ccc(-c2cccs2)n1Cc1ccco1	.
